High-throughput results (PubChem BioAssay)
AmpC no deterg: AmpC beta-lactamase inhibition without detergent; AmpC nitrocefin hydrolysis, absorbance 480 nm, 0.0001% Triton; Potency, µM (doses to about 57.1 µM), usual class: inhibitors; 330,000 compounds, 0.52% hits; AID 485341; further: nearly all actives have a fitted effect of over 20% in size
Target sequence (P00811 whole entry, looked up): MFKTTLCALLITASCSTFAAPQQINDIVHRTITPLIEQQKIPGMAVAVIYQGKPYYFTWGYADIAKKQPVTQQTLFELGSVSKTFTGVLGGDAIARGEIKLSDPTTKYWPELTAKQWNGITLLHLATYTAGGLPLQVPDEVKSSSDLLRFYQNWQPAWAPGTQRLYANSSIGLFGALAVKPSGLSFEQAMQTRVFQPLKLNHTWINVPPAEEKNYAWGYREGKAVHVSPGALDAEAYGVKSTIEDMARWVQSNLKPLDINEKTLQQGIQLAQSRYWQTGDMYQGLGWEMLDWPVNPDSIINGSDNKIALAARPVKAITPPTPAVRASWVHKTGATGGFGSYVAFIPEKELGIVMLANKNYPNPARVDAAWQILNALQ
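20 mM phosphate pH 7.0 + 0.01% (detergent screen) or 0.0001% Triton X-100; 5.3 nM AmpC reagent; cpd preinc 15 min RT; nitrocefin (800 uM stock) to start; A480 q20 s × 4 min; Activity was normalised to no-enzyme and no-compound control wells.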
Sm TGR inh: blocks Schistosoma mansoni thioredoxin glutathione reductase. purified TGR, DTNB reduction, TNB absorbance 405 nm. AID 485364. Potency, µM (series often up to 114 µM), usual class: inhibitors. Q962Y6. 360,000 compounds, 3% hits; further: nearly all actives have a fitted effect of over 60% in size
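TGR 20 nM + NADPH 100 uM (dispensed conc.), cpd preinc 15 min RT; start with NADPH (500 uM addition) then DTNB (15 mM addition). Kinetic TNB absorbance, 405 nm filter. Four-parameter Hill fit across titration.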
AmpC inh detg: AmpC beta-lactamase inhibition with detergent present | AmpC hydrolysis of nitrocefin, absorbance 480 nm, 0.01% Triton | P00811 | Potency, µM (top dose mostly 114 µM), hits mostly inhibitors | AID 485294 | 370,000 compounds, 0.041% hits; further: nearly all actives have a fitted effect of over 25% in size
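AmpC (5.3 nM in the dispensed reagent) in 20 mM phosphate pH 7.0 with 0.01% (detergent screen) or 0.0001% Triton X-100 was preincubated with compounds for 15 min at room temperature. Nitrocefin was then added from an 800 uM solution, and hydrolysis was followed at 480 nm.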
Giardia FBPA inh: blocks Giardia fructose-bisphosphate aldolase activity | purified Giardia FBPA | Potency, µM (doses to about 59.6 µM), hits mostly inhibitors | 290,000 compounds, 0.71% hits; further: nearly all actives have a fitted effect of over 55% in size
Target sequence (A8B2U2 whole entry, looked up): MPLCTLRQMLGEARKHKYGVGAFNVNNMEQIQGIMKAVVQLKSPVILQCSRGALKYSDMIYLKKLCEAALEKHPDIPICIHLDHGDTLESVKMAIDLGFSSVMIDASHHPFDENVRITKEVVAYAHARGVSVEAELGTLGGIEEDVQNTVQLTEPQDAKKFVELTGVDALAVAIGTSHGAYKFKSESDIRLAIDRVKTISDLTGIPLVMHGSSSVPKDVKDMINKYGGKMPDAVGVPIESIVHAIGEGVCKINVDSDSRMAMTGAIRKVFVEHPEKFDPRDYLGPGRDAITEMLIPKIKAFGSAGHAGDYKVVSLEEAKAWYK
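Giardia FBPA (40 nM reagent) was preincubated 10 min at RT with compound (up to 57.5 uM final), then substrate plus GAPDH/TPI/NAD/arsenate coupling system with diaphorase/resazurin was added; resorufin fluorescence (525/598 nm) was read after 20 min.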
Each line names hits and unclear results; the compound was inactive in the other large screens; ! = not confirmed by another sample. Hits are enriched below; roughly 3.6% of the tested compounds scored in any of these assays. The call rests on the fitted dose curve; in most records, active means well fitted curve in the direction sought with a large enough effect; inconclusive means small, poorly fitted or top-dose-only effect, or another doubt; inactive means no such curve, though single readings can be large; an effect the other way counts as inactive or inconclusive.

Cc1ccc(CNS(=O)(=O)c2ccc(C(F)(F)F)cc2)n1C	Sm TGR inh 15.8µM
Cc1ccc(S(=O)(=O)N2CCCC(c3nc(-c4ccc(C)o4)no3)C2)cc1 (stereo not given)	none
Cc1cc(F)ccc1NC(=O)c1cc(S(=O)(=O)N2CCc3ccccc32)cn1C	none
C=C1CCN(C(Cc2ccccc2)C(=O)N2CCOCC2)S(=O)(=O)c2ccccc21 (stereo not given)	none (no result: AmpC no deterg, Sm TGR inh, AmpC inh detg)
O=C(CCSc1nc(-c2ccco2)cc(C(F)(F)F)n1)NCc1ccccn1	Sm TGR inh 28µM
CC1=C(C(=O)NC2CCCC(C)C2C)C2(CCCCC2)OC1=O (stereo not given)	AmpC no deterg 35µM
CC1(C)C(=O)Nc2ccccc2N1C(=O)COc1ccccc1C#N	none (no result: Sm TGR inh, AmpC inh detg, Giardia FBPA inh)
Oc1c(Cl)cc(Cl)cc1/C=N/c1nc(-c2ccc(Cl)cc2)cs1	AmpC no deterg inconclusive, Sm TGR inh inconclusive
CC1(C)Cc2ccccc2C(Nn2cnnc2)=N1	none
COC(=O)C1C/C(=N/NS(=O)(=O)c2ccc(C)cc2)CS1 (stereo not given)	Sm TGR inh 12.6µM (no result: Giardia FBPA inh)
Cc1ccc(-c2nc(CN(C)C3CCOCC3)c(C)o2)s1	none
Cc1ccc(C(=O)NCC(c2ccco2)S(=O)(=O)c2cccs2)cc1C (stereo not given)	Sm TGR inh inconclusive (no result: AmpC no deterg, Giardia FBPA inh)
O=C(CC1C(=O)NCCN1Cc1ccccc1C(F)(F)F)NC1CCCCC1 (stereo not given)	Sm TGR inh 40µM
Cc1c(N2C(=O)/C(=C/c3ccccc3)SC2=S)c(=O)n(-c2ccccc2)n1C	none
CCC(=O)Nc1cccc(NC(=S)NC(=O)c2ccccc2)c1	Sm TGR inh 45µM, Giardia FBPA inh inconclusive
Cc1onc(-c2c(F)cccc2Cl)c1C(=O)NCc1ccco1	none
CCOC(=O)[C@H]1[C@H]2COc3ccc(OC)cc3[C@@H]2N2C(=O)CN(Cc3ccco3)C(=O)[C@@]12C	Sm TGR inh inconclusive (no result: Giardia FBPA inh)
Cc1ccc2c(C(=O)CN3CC(C)CC(C)C3)c(C)[nH]c2c1 (stereo not given)	Sm TGR inh 14.1µM
CC(=O)c1ccc(NC(=O)c2ncn(-c3ccccc3)n2)cc1	none (no result: AmpC no deterg, Giardia FBPA inh)
O=C(Nc1ccc(C(=O)N2CCCCC2)cc1)c1ccc(Br)cc1	none
COc1ccc(Cl)cc1NC(=O)CSC1=Nc2ccccc2C2=NC(CC(=O)NC3CCCCC3)C(=O)N12 (stereo not given)	none (no result: AmpC no deterg, Giardia FBPA inh)
Cc1ccc(-c2nn(-c3ccccc3)cc2/C=C/C(=O)O)o1	Sm TGR inh 32µM
COc1cc(C2NC(=S)NC(O)(C(F)(F)F)C2C(=O)c2cccs2)cc(OC)c1O (stereo not given)	none
Cc1nc(C)c(-c2ccc(SCc3cccc(F)c3)nn2)s1	none
COc1ccc([N+](=O)[O-])cc1N(CC(=O)N1CCCC1)S(C)(=O)=O	none (no result: Sm TGR inh)
O=C(Cn1ncc(Cl)c(Cl)c1=O)NC1CCS(=O)(=O)C1 (stereo not given)	Sm TGR inh 6.3µM, AmpC inh detg inconclusive
O=C(NCC(c1ccco1)S(=O)(=O)c1cccs1)c1ccc(F)c(F)c1 (stereo not given)	Sm TGR inh 16µM (no result: AmpC no deterg, Giardia FBPA inh)
CN1CCN(c2ncc3nc(-c4cccc(C#N)c4)c(=O)n(C[C@H]4CCCO4)c3n2)CC1	none (no result: AmpC no deterg, Sm TGR inh, AmpC inh detg)
COC(=O)c1c(C)oc(C)c1S(=O)(=O)N1CCOCC1	Sm TGR inh inconclusive
O=C1[C@H](c2ccccc2)[C@@H](c2ccccc2)N1c1ccncc1	none (no result: Sm TGR inh, AmpC inh detg, Giardia FBPA inh)
O=C(CNC(=O)/C(=C/c1ccccc1)NC(=O)c1ccc(Br)cc1)OCc1ccccc1	AmpC no deterg 3.55µM
C=CCOc1cccc(C2C(C(=O)c3ccco3)=C(O)C(=O)N2CCN2CCOCC2)c1 (stereo not given)	Sm TGR inh 25µM
Cc1ccc(O)c(NC(=O)c2noc(C(C)C)c2[N+](=O)[O-])c1	Sm TGR inh 35.5µM
O=C1CC(Cc2ccccc2)C(=O)N1Cc1ccco1 (stereo not given)	Sm TGR inh 15.8µM
O=C(Nc1ccc(F)cc1F)c1cc2nc(-c3ccco3)cc(C(F)(F)Cl)n2n1	Sm TGR inh 50µM (no result: AmpC no deterg, Giardia FBPA inh)
CC(C)COC(=O)NCC12C=CC(O1)C1C(=O)N(c3ccc(Cl)cc3)C(=O)C12 (stereo not given)	Sm TGR inh 1.6µM
Cc1ccc(CNC(=O)C2CC3Cn4c(nc5cc(Cl)c(Cl)cc54)C3N2C)o1 (stereo not given)	Sm TGR inh 44.7µM
COc1ccc(NC(=O)c2cc(C)nc3ccccc23)cc1S(=O)(=O)N1CCOCC1	none (no result: Sm TGR inh, AmpC inh detg, Giardia FBPA inh)
Cc1nc(SCC(=O)NCc2ccco2)c2c(C)c(C)sc2n1	Sm TGR inh inconclusive
COc1ccc(CN2CCOCCOCCOCCOCCOCC2)cc1	none
Cc1ccc(-c2nc3ccc(NS(=O)(=O)c4ccccc4)cc3[nH]2)o1	Sm TGR inh 35µM
Clc1cccc(CSc2nnc(-c3ccccn3)n2Cc2ccco2)c1	Sm TGR inh 40µM
O=C(NCc1ccco1)C1CCN(C(=O)c2ccc([N+](=O)[O-])cc2)CC1	Sm TGR inh 25.1µM
CC(C)OC(=O)c1cn(-c2ccccc2)nc1-c1ccco1	Sm TGR inh 5µM
O=C(N/N=C/c1ccc(N2CCOCC2)o1)c1cccc([N+](=O)[O-])c1	Sm TGR inh 11.2µM, Giardia FBPA inh inconclusive
COc1ccc(Cl)cc1NC(=O)c1c(NCc2sccc2C)sc2c1CCCC2	none (no result: AmpC no deterg, Giardia FBPA inh)
Cc1ccc(NC(=O)c2cc(-c3ccco3)nc3ccccc23)cc1S(=O)(=O)N1CCOCC1	Sm TGR inh 45µM
COc1ccc(NC(=O)c2cc(C(C)=O)n3ccccc23)cc1	none (no result: AmpC no deterg, Giardia FBPA inh)
Cc1cccc(NC(=O)CCCn2nc(C)c3c(C)n(-c4ccccc4)nc3c2=O)c1C	none (no result: AmpC no deterg, Giardia FBPA inh)
COc1ccc(/C=C/C(=O)O)cc1S(=O)(=O)N1CCC(C)CC1	none
CCN(CC(=O)Nc1ccc(NC(C)=O)cc1)C(=O)c1ccc(=O)n(C)n1	none (no result: Giardia FBPA inh)
Cc1nc(CCNC(=O)CC2C(=O)NCCN2Cc2ccoc2)nc2c1CCCC2 (stereo not given)	Sm TGR inh 28µM
c1ncc(-c2ccc3c(c2)OCO3)c(NCCc2cnc[nH]2)n1	none (no result: AmpC no deterg, Sm TGR inh, AmpC inh detg)
O=C(Cn1ncn2c(cc3ccccc32)c1=O)NCc1ccco1	Sm TGR inh 32µM
COc1cc(CN2CCN(c3cccc(C)c3C)CC2)cc(OC)c1O	Sm TGR inh 32µM
O=C(NCCc1ccccc1)C(=O)Nc1nccs1	none
CC(=O)c1ccc(NC(=O)c2noc(C(C)C)c2[N+](=O)[O-])cc1	none
CC(C)c1onc(C(=O)NC(C)c2ccccc2)c1[N+](=O)[O-] (stereo not given)	Sm TGR inh 39.8µM
S=C(Nc1ccc2c(c1)OCO2)Nc1ccc2c(c1)OCO2	AmpC inh detg inconclusive
